Experimental data from the supplement of paper PMC4166925.
± gives the standard deviation of the averaged measurements. Over roughly 33,000 sequences, “E-score (dimensionless, -0.5 to 0.5)” has its median near -0.049; the highest 2% begin near 0.37. The full list was thinned out, with the highest values kept by preference.

Tested on: T1, PmTbr T-box DNA-binding domain (GST fusion)
T1 sequence: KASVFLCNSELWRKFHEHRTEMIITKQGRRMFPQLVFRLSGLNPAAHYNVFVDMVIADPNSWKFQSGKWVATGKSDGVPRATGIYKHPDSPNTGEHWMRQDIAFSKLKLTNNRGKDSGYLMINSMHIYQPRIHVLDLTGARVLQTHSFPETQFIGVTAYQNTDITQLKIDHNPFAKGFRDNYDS
Assay: PBM E-score of 8-mer (E-score (dimensionless, -0.5 to 0.5)); Tbr is Tbrain of the sea star Patiria miniata (Pm) or the sea urchin Strongylocentrotus purpuratus (Sp); higher = stronger binding preference
Details: the construct has about 5 more residues each side
Description: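 Universal protein-binding microarray (Agilent AMADID 016060, 60-bp probes with a 35-bp variable region) incubated with 200 nM GST-fused Patiria miniata Tbr T-box DNA-binding domain (residues 272-466) in PBS pH 7.5. Scored for every ungapped 8-mer (given with its reverse complement) by the Universal PBM Analysis Suite as E-score (modified Wilcoxon-Mann-Whitney enrichment, range -0.5 to 0.5; >0.45 counts as bound) and Z-score of median probe intensity. Two replicate arrays (datasets 1 and 2).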

Sequence | PBM E-score of 8-mer
CCACTTCC | 0.0762 ± 0.022
CGTCACAG | 0.243 ± 0.014
AAAGTGGT | 0.106 ± 0.042
CTCCCGTA | -0.1898 ± 0.001
ATATGTGA | 0.24 ± 0.064
CACATTTC | 0.3486 ± 0.0015
ACCGTGTG | 0.218 ± 0.0082
CGGCGCTA | 0.239 ± 0.033
GCCACTAA | 0.153 ± 0.019
ACACCTTC | 0.479 ± 0.00068
ATGTGTGA | 0.4845 ± 0.00059
CCACGTAC | 0.0376 ± 0.016
TGAGAGAA | 0.0636 ± 0.079
GCACACAC | 0.219 ± 0.039
AGTGTTTC | 0.134 ± 0.066
ATTTCACC | 0.167 ± 0.058
CGGGTGCC | 0.247 ± 0.024
GATGCGAA | 0.186 ± 0.038
CAACACCG | 0.3 ± 0.013
AACTTAGA | -0.157 ± 0.055
AGAAAGCC | -0.195 ± 0.021
AACACTAG | 0.275 ± 0.056
CAGATGAC | -0.0423 ± 0.069
AGTGTTAG | 0.407 ± 0.014
GCTCCTGA | -0.206 ± 0.08

Sequence | PBM E-score of 8-mer
AAAACGGG | -0.146 ± 0.0023
GTCTACGA | -0.127 ± 0.013
CAGTGCGC | -0.0646 ± 0.032
CCCTTAAG | -0.00471 ± 0.02
GATTGCCC | -0.0679 ± 0.024
ACACATAT | 0.386 ± 0.0052
CCACCACA | 0.117 ± 0.02
CCTCGATC | 0.0184 ± 0.014
AATACTCT | -0.111 ± 0.064
GTGCGACA | 0.412 ± 0.021
TAGTGACA | 0.398 ± 0.0059
ATCACTTA | 0.194 ± 0.042
AGTAGGTC | -0.148 ± 0.05
GCATAGTA | -0.202 ± 0.024
TCGTGAAA | 0.279 ± 0.018
GACGCGTA | 0.0611 ± 0.022
GAGCGCAC | -0.0637 ± 0.099
CCTTTGGC | 0.0109 ± 0.046
TACACCTA | 0.371 ± 0.026
AATCGCGT | 0.169 ± 0.035
CCCACTTC | 0.1799 ± 0.00066
GGCGCTAA | 0.426 ± 0.0098
ACACGTGG | 0.307 ± 0.022
CCTCCACA | 0.233 ± 0.021
AGTGTCTA | 0.213 ± 0.017

Sequence | PBM E-score of 8-mer
ACGCGCAT | 0.0257 ± 0.033
CTCGCGCC | 0.401 ± 0.013
ACTGTCAT | 0.163 ± 0.037
AACAACTG | 0.236 ± 0.0091
AAGACATT | -0.203 ± 0.097
AACGCCTC | 0.362 ± 0.007
CGGAAAAA | -0.0583 ± 0.12
ATCACCAA | 0.17 ± 0.016
CATCCTCA | -0.0261 ± 0.11
AGGTGAGA | 0.486 ± 0.0024
CCCAAGTA | -0.0284 ± 0.033
AGGCGAGA | 0.401 ± 0.011
CACCTTCC | 0.4461 ± 0.0012
AGACACCT | 0.4559 ± 0.0013
CTAGCGTA | 0.0249 ± 0.015
GGCAACGA | 0.0835 ± 0.033
GAGTGCAA | 0.0826 ± 0.02
ACGGCTAC | -0.0169 ± 0.0055
GCTGTGAA | 0.3817 ± 0.0019
ATTCTGAG | -0.131 ± 0.012
AGTTGCGA | 0.412 ± 0.0052
ACTGACAT | 0.0983 ± 0.064
GGTGGCAA | 0.3882 ± 0.0017
TGAAGCAA | -0.229 ± 0.055
AGACACCA | 0.2603 ± 0.00061

Sequence | PBM E-score of 8-mer
CGATTGCC | -0.0231 ± 0.013
AACGTGTG | 0.3941 ± 0.0015
AATGTCAT | -0.164 ± 0.033
GCTCTAAC | 0.0585 ± 0.0059
AATCGCGC | 0.311 ± 0.024
AGCTCCCA | -0.308 ± 0.076
ATCACATA | 0.297 ± 0.028
AACCTACG | -0.21 ± 0.0028
CAGGCACC | -0.0396 ± 0.032
CGTGACCA | 0.259 ± 0.018
AGCACCTC | 0.4279 ± 0.0012
ATGTGACA | 0.4393 ± 0.0026
CTTCGCAA | 0.336 ± 0.028
GGTGAGGA | 0.364 ± 0.018
CTCTAAGA | -0.271 ± 0.053
ACACTTCA | 0.441 ± 0.017
ACACACCA | 0.285 ± 0.011
CCTTGTAA | -0.0975 ± 0.037
CACACAAA | 0.0927 ± 0.064
ACGGCCAT | -0.105 ± 0.12
CCCGACAA | 0.208 ± 0.044
ACCTCAAC | -0.0545 ± 0.07
AAGTGCTA | 0.448 ± 0.016
GGCGTCAA | 0.4094 ± 0.001
CTGTGAAC | 0.356 ± 0.0043

Sequence | PBM E-score of 8-mer
AGGGTGTC | 0.435 ± 0.014
TACTAGTA | -0.163 ± 0.035
CAATAGCG | 0.118 ± 0.13
CCCATTTA | 0.0289 ± 0.005
GCAACACA | 0.311 ± 0.0054
AAGGGTGA | 0.19 ± 0.0034
CGCAGGCC | -0.171 ± 0.036
CTGTGAAA | 0.384 ± 0.0085
CGCGAAAC | 0.355 ± 0.0087
AACCTGCC | -0.0169 ± 0.035
CCTCGGTC | 0.0608 ± 0.12
ACACACCG | 0.125 ± 0.027
CACAACAC | 0.387 ± 0.02
AATAAGGT | 0.0297 ± 0.12
CCAACACG | 0.274 ± 0.0077
CGAGAACA | 0.2 ± 0.0064
CGACACCC | 0.439 ± 0.022
GCCACACC | 0.394 ± 0.024
TCACAACA | 0.384 ± 0.00069
ACGTGTGA | 0.4818 ± 0.0022
CCAACACA | 0.241 ± 0.023
AGGCGTCG | 0.353 ± 0.029
GATGTTGC | -0.0903 ± 0.014
CTCTGAGC | -0.0449 ± 0.047
CTAGCACA | 0.327 ± 0.024

Sequence | PBM E-score of 8-mer
CAGGCTTA | -0.197 ± 0.047
AATTCGCG | 0.303 ± 0.035
CTTCACGC | 0.356 ± 0.04
CACCTAAC | 0.408 ± 0.028
CGAAATCG | 0.231 ± 0.046
CTCGAGGC | -0.039 ± 0.098
ACTCACCG | -0.0077 ± 0.1
GACGCGAA | 0.126 ± 0.066
AAGGTTAC | -0.145 ± 0.017
ATGTGCTC | -0.297 ± 0.012
CCACCCGC | 0.0903 ± 0.013
CCTCTTAG | -0.103 ± 0.0023
ATAGGCAT | -0.337 ± 0.021
AGTCGCAA | 0.147 ± 0.026
GCTACGAC | 0.00882 ± 0.05
ATTCTCAG | 0.0465 ± 0.077
AATCACCT | 0.311 ± 0.017
AACACTTG | 0.408 ± 0.0044
AACATGAT | -0.0409 ± 0.098
CCGTGAAC | 0.257 ± 0.04
GTATCCAC | 0.0223 ± 0.03
AATAACAC | 0.339 ± 0.052
AGCCTAGC | -0.00521 ± 0.12
ACTGCGAT | 0.107 ± 0.048
CATCAGGG | -0.024 ± 0.045

Sequence | PBM E-score of 8-mer
GAGGTGAA | 0.294 ± 0.0035
AGTCATAT | -0.234 ± 0.069
AGAGTTCG | -0.201 ± 0.018
CGTCTTCA | -0.00878 ± 0.0017
CAAATTCG | 0.0471 ± 0.029
ATTGGAGG | 0.0195 ± 0.049
GCCGACAA | 0.116 ± 0.04
AATGGTCG | -0.249 ± 0.14
ACACCCTA | 0.383 ± 0.018
ATATGGCC | -0.235 ± 0.066
CCGCCCAA | -0.101 ± 0.091
AACCAGCA | -0.18 ± 0.047
GGAGGTGA | 0.4036 ± 0.0026
AGGTGAGG | 0.428 ± 0.013
TCAAATGA | -0.203 ± 0.019
ACCAACGA | 0.0332 ± 0.14
TAAGGTGA | 0.3578 ± 0.00067
CGTTAACA | 0.372 ± 0.044
GCTCTGAC | -0.205 ± 0.092
ACGCAATC | -0.12 ± 0.013
AGGTGGCA | 0.436 ± 0.0087
CCACATCC | -0.102 ± 0.032
CTCACCTC | 0.449 ± 0.009
